Source: PubChem BioAssay (National Center for Advancing Translational Sciences (NCATS))
GLS inh: inhibitors of human glutaminase (GLS) | O94925 | actives 0.21% (n = 410,000) | GLS enzymatic activity, qHTS titration | Potency, µM (titrated, usually from 45.5 µM), inactives show top-dose activity change, negative = inhibition, usual class: inhibitors | AID 624170; further: on the % scale 0 is the no-effect control and ±100 the full control effect
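Coupled fluorescence readout: glutamate oxidase/HRP/Amplex Red detect glutamate formed by hKGA from L-glutamine (1 mM solution added). Buffer 45 mM KH2PO4 pH 8.2, 0.02% Tween-20; reads at t0 and 30 min RT.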
L3MBTL1 inh: blocks human L3MBTL1; Q9Y468; AlphaScreen L3MBTL1–H3K9me1 peptide binding; Potency, µM (doses to about 57.1 µM), for the others: top-dose activity, negative = inhibition, usual class: inhibitors; actives 0.66% (n = 230,000); further: on the % scale 0 is the no-effect control and ±100 the full control effect; nearly all actives have a fitted effect of over 60% in size
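Read-out is AlphaScreen signal from streptavidin donor and nickel chelate acceptor beads (10 ug/mL final each) bridging L3MBTL1 (50 nM) and biotinylated K9-monomethylated H3(1-15) peptide (75 nM), after 30 min compound exposure at room temperature.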
JMJD2A Tudor: JMJD2A Tudor domain (human) inhibition | actives 4.4% (n = 390,000) | AlphaScreen JMJD2A-Tudor / H3K4me3 peptide binding | Potency, µM (top dose mostly 114 µM), inactives show at the top dose activity change, negative = inhibition, usual class: inhibitors | O75164; further: on the % scale 0 is the no-effect control and ±100 the full control effect; nearly all actives have a fitted effect of over 50% in size
HP1b binding inh: blocks HP1-beta chromodomain binding to methylated histone tails. P83916. AlphaScreen HP1-beta / biotin-H3K9me3 peptide binding. Potency, µM (doses to about 114 µM), for the others: at the top dose activity change, negative = inhibition, usual class: inhibitors. actives 0.56% (n = 390,000). AID 540317; further: nearly all actives have a fitted effect of over 70% in size
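AlphaScreen: HP1-beta (50 nM) preformed 30 min with biotin-H3(1-18)K9me3 peptide (50 nM) in PBS pH 7.4, 0.01% Tween-20. Compound added for 30 min at RT, then streptavidin donor/nickel chelate acceptor beads (10 ug/mL) for 30 min.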
G9a inh: inhibitors of human histone lysine methyltransferase G9a; Q96KQ7; G9a H3K9 monomethylation, AlphaScreen, 2 h; Potency, µM (highest dose often 102 µM), for the others: at the top dose activity, negative = inhibition, usual class: inhibitors; actives 8.8% (n = 350,000); AID 504332; further: on the % scale 0 is the no-effect control and ±100 the full control effect; nearly all actives have a fitted effect of over 75% in size
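AlphaScreen read-out: biotin-H3K9 peptide (500 nM) methylation by 20 nM enzyme with 20 uM SAM, 2 h at room temperature after 15 min compound preincubation; anti-monomethyl H3K9 antibody plus donor/acceptor beads, 10 min dark.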
BAZ2B inh: BAZ2B (human) inhibition; AlphaScreen BAZ2B-H3K14Ac peptide displacement; actives 4.4% (n = 360,000); Q9UIF8; Potency, µM (highest dose often 114 µM), inactives show at the top dose activity change, negative = inhibition, most hits filed as inhibitors; further: on the % scale 0 is the no-effect control and ±100 the full control effect; nearly all actives have a fitted effect of over 60% in size
Target sequence (Q9UIF8 whole entry, looked up): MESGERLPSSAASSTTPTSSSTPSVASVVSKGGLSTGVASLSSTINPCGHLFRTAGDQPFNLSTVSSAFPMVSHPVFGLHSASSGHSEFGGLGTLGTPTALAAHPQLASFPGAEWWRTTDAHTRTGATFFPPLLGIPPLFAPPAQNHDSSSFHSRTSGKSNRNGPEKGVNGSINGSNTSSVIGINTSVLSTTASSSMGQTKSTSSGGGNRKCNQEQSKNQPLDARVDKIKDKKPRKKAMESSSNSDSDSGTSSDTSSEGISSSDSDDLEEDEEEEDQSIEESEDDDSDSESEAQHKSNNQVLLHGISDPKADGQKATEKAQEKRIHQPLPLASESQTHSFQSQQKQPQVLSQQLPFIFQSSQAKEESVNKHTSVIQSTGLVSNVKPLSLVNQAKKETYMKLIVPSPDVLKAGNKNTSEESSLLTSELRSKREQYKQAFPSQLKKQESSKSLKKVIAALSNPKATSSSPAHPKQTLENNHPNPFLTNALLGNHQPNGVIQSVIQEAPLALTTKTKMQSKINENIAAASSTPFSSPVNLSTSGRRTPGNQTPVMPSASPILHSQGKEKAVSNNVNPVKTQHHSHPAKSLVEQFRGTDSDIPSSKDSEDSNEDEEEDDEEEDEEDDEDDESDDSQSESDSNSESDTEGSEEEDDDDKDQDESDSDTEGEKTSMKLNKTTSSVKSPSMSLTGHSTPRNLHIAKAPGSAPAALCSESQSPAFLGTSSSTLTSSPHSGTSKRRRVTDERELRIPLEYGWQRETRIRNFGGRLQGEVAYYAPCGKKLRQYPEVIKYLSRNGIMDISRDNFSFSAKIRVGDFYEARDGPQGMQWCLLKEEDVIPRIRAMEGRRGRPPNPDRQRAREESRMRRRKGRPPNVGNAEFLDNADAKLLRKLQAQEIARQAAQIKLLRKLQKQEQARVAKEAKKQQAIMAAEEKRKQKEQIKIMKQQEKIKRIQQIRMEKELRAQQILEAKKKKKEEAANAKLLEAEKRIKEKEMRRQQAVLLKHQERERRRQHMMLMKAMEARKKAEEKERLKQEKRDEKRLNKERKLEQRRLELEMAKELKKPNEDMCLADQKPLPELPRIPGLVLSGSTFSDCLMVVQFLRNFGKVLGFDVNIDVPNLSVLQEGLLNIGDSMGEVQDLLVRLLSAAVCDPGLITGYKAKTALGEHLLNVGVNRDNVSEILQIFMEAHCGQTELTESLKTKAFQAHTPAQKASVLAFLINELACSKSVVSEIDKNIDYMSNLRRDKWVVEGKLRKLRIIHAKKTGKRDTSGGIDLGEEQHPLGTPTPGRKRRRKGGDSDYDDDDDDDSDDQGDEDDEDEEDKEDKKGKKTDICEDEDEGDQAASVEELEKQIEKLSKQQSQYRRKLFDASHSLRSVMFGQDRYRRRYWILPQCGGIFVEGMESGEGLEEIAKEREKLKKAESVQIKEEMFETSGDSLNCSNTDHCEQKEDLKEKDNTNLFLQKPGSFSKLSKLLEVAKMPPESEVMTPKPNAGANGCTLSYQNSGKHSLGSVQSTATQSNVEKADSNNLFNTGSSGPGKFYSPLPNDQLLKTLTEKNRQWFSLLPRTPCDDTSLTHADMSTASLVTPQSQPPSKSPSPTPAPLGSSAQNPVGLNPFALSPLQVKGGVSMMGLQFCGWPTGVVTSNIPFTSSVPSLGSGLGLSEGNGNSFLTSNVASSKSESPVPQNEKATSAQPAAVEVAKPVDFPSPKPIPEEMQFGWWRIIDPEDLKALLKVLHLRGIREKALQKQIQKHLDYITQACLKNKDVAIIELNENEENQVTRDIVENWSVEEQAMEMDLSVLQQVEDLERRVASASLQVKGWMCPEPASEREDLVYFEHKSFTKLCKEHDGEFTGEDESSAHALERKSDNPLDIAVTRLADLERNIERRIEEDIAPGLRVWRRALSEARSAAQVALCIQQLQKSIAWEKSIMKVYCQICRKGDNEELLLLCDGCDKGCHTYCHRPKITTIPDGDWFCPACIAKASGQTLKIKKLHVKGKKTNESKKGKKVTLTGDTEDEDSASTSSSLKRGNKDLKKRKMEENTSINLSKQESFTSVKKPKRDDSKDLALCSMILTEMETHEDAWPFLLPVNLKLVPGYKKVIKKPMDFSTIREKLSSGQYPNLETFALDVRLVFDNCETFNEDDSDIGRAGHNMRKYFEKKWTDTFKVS
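AlphaScreen displacement of biotin-H3(5-23)K14Ac peptide (50 nM final) from BAZ2B (50 nM final) in PBS pH 7.4, 0.01% Tween-20; complex preformed 30 min RT, then compounds (top 110 uM) 30 min RT, beads 20 min dark.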
An asterisk follows results filed as active; ? = inconclusive; · = no result shown; ! = not confirmed by another sample; [ ] = another dose, or the depositor's remark. Compounds with a hit are over-represented: about 10% of the library has one in this group of screens. The call rests on the fitted dose curve; in most records, active means well fitted curve in the direction sought with a large enough effect; inconclusive means small, poorly fitted or top-dose-only effect, or another doubt; inactive means no such curve, though single readings can be large; an effect the other way counts as inactive or inconclusive. Potency means the concentration at half of the fitted maximal effect.

SMILES	GLS inh	L3MBTL1 inh	JMJD2A Tudor	HP1b binding inh	G9a inh	BAZ2B inh
CCCN(CCC)C(=O)Cc1c(-c2ccc(Cl)cc2)nc2ccc(Cl)cn12	-14%	·	·	·	·	·
NC(=O)[C@@H]1CCCN1C(=O)[C@H](Cc1ccccc1)NC(=O)[C@@H]1CCCN1C(=O)[C@@H](N)Cc1ccc(O)cc1	·	·	·	·	27%[59 µM]	·
CC12CCCCC1N(O)CN2O (stereo not drawn)	23%	3%	?	46%	7.9µM*	4%
C[N+]1(C)C2CCC1CC(OC(=O)c1ccco1)C2 (stereo not drawn)	-6%	·	-8%	32%	·	-15%
CN(C)c1ccc(/C=C2/C(=O)NC(=O)N(CCc3ccc(F)cc3)C2=O)cc1	43%	-8%	28µM*	0%	?	?
Cc1cccc(N2C(=O)NC(=O)/C(=C\c3cccn3-c3ccc(Cl)cc3)C2=O)c1	-8%	-6%	-10%	28%	24%[0.501 µM]	4%
Cc1ccccc1CN1CCN(c2ccc(Cl)cc2)CC1	-14%	13%	4µM*	-12%	13µM*	?
CCCC12CN3CC(CCC)(CN(C1)C3c1ccccn1)C2=O (stereo not drawn)	-9%	·	25µM*	33%	-1%[12.7 µM]	20µM*
CNC(=S)N(C)CCc1cc2c(c(OC)c1C=C1C(=O)NC(=O)NC1=O)OCO2	0%	-6%	0%	41%	79µM*	?
CCCCOP(=O)(OCCCC)C(Nc1ccc(C(=O)OCC)cc1)c1ccncc1 (stereo not drawn)	0%	·	-11%	50%	7%	21%
O=c1[nH]c(=S)n(C2CC2)c(O)c1C=Nc1ccc2c(c1)OCO2	-1%	·	-12%	32%	71µM*	3%
[O-]C1=N/[N+](=C/c2ccc(Cl)cc2)CC1	38%	·	-10%	26%	8.9µM*	11%
CCOc1cc(/C=C2\C(=O)NC(=O)N(CCc3ccc(F)cc3)C2=O)ccc1O	-8%	·	-4%	27%	40µM*	-17%
CC(C)c1ccc(N2C(=O)NC(=O)/C(=C/c3cnc(-c4ccccc4)nc3)C2=O)cc1	4%	-14%	89µM*	-5%	3.5µM*	?
CCCOc1ccc(N2CC(C(=O)Nc3ccccc3F)CC2=O)cc1 (stereo not drawn)	7%	0%	-8%	27%	?	2%
Nc1nc2c(s1)CCCCCCCCCC2	-2%	-18%	?	?	45µM*	-27%
COc1cc2c(cc1OC)C(C)N(C(=O)c1nccnc1C(=O)O)CC2 (stereo not drawn)	-13%	-5%	50µM*	-10%	?	?
O=C(CNC(=O)c1ccccc1)NCC(=O)OCC(=O)c1ccc([N+](=O)[O-])cc1	-6%	13%	13%	36%	8.9µM*	-4%
COc1ccc(C(=O)NC(=S)N2C[C@H]3C[C@H](C2)c2cccc(=O)n2C3)cc1	26%	6%	-22%	15%	25µM*	-7%
CCN1C(=O)N(CC)C(=O)C2(Cc3ccccc3N3CCN(c4ccccc4)CC32)C1=O (stereo not drawn)	12%	-12%	-22%	42%	2µM*	?
Nc1ncnc2c1ncn2[C@@H]1O[C@H](COP(=O)(O)CP(=O)(O)O)[C@@H](O)[C@H]1O	-7%	·	79µM*	20%	38%[59 µM]	·
O=c1[nH]c(=S)n(C2CC2)c(O)c1C=NCc1ccc(F)cc1	1%	·	-7%	24%	-26%	14%
O=C(/C=C/c1ccc2c(c1)OCO2)c1c(O)n(CCC2=CCCCC2)c(=O)[nH]c1=O	19%	0%	-11%	14%	11µM*	9%
COc1ccc(O)c(CN2CCCC(C(=O)c3ccccc3SC)C2)c1 (stereo not drawn)	?	-13%	56µM*	?	·	50µM*
C(=NC1CCCCC1)c1c[nH]c2ccccc12	-10%	·	?	18%	·	·
SMILES	GLS inh	L3MBTL1 inh	JMJD2A Tudor	HP1b binding inh	G9a inh	BAZ2B inh
CN1C(=O)C(=Cc2ccc(Sc3ccccc3)o2)C(=O)N(C)C1=S	-12%	·	50µM*	?	·	·
COc1ccc(C)cc1NC(=O)CN1CCN(CC(=O)Nc2ccccc2F)CC1	0%	4%	9%	52%	40µM*!	-2%
Cc1ccc(/C=C2\C(=O)NC(=O)N(CCc3ccc(F)cc3)C2=O)s1	-6%	·	-2%	31%	?	-11%
CCCC(=O)OC(C(Cl)(Cl)Cl)P(=O)(OC)OC (stereo not drawn)	?	·	·	·	-17%[59 µM]	·
CCN(C[C@H]1N[C@@](CC)(C(=O)OC)[C@H]2C(=O)N(Cc3ccccc3)C(=O)[C@@H]12)S(=O)(=O)c1ccc(C)cc1	1%	3%	-16%	49%	·	·
CCc1ccc(CN2CCN(C(=O)Cc3ccccc3)CC2)cc1	2%	-5%	20µM*	28µM*	22µM*	25µM*
S=c1[nH]nc(-c2ccccc2)n1CC1CCCO1 (stereo not drawn)	0%	·	40µM*	48%	?	-1%
O=C(O)C1Cc2ccccc2N2CCCC12 (stereo not drawn)	4%	·	-19%	83%	40µM*	-24%
Cc1ccc2nc(N3CCN(C)CC3)[nH]c2c1	26%	-3%	-22%	22%	-13%[12.7 µM]	-9%
C#CCOC(C(=O)OCCN(C)C)(c1ccccc1)c1ccccc1	8%	·	·	·	-27%[12.7 µM]	·
Cc1ccc(CCNC(=O)Cn2nc(C)c3c(C)n(-c4ccc(C)cc4)nc3c2=O)cc1	0%	·	5%	43%	-2%[59 µM]	?
C/C(=N\NC(=O)c1ccccc1O)c1c(O)n(C2CCCCC2)c(=O)[nH]c1=O	14%	·	-2%	38%	2%	2%
CCOP(=O)(OCC)C(NC(=O)c1cccc(C)c1)C(Cl)(Cl)Cl (stereo not drawn)	-4%	8%	-10%	34%	·	7%
CCc1ccc(CN2CCN(Cc3cc(Br)ccc3O)CC2)cc1	21%	·	22µM*	25µM*	25µM*	45µM*
CC[C@@]1(C(=O)OC)N[C@H](CN(C)C(=O)Nc2ccc(F)cc2)[C@@H]2C(=O)N(Cc3ccccc3)C(=O)[C@@H]21	-1%	5%	-18%	65%	·	·
CC[N+]12CCC(CC1)C(=C(c1ccccc1)c1ccccc1)C2	1%	39%	-12%	44%	46%[59 µM]	24%
CCC(=O)N1N=C(c2c(O)n(C)c(=O)n(C)c2=O)CC1c1ccccc1 (stereo not drawn)	10%	1%	-13%	48%	25µM*	-16%
CCCC/C(C)=C/[C@@H](NP(=O)(c1ccccc1)c1ccccc1)c1ccccc1	11%	-14%	-19%	22%	32µM*	-37%
